The target in this test is RUNX1 (UniProt Q01196). In words: RUNX1 binding intensity (PBM fluorescence) in presence of ETS1, normalised to RUNX1-only experiment (arbitrary fluorescence units); higher = stronger binding. Conditions: RUNX1 concentration 2 nM; ETS1 concentration 25 nM. How it is done:
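Cooperative gcPBM on 36-bp genomic probes with neighbouring ETS1 and RUNX1 sites. Recombinant human RUNX1 (2 nM) was incubated alone or with ETS1 (25 nM) and detected with anti-RUNX1 antibody plus Alexa488 secondary. Values are medians over 4 replicate spots; the RUNX1+ETS1 data were normalised to the RUNX1-only data. The probes sit in constant array flanks that are not printed.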
RUNX1, sequence (Q01196 whole entry): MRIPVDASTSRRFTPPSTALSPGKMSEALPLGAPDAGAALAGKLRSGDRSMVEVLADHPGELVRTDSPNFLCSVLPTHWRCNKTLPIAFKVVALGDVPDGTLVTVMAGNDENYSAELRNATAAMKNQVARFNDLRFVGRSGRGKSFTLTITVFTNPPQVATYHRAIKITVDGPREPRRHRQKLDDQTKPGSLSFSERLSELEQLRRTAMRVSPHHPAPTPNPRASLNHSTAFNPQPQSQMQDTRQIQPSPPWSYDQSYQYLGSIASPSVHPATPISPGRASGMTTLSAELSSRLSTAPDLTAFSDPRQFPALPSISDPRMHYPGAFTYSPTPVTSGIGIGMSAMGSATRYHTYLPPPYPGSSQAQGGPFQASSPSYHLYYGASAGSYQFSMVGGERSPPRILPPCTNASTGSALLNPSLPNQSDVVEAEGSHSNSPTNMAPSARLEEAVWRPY
In the case of CCCGCGACACAAGGCGGATGTGGTACCCTCACTTGT, the RUNX1 binding intensity was 1200.

As for CGAGTAGAGATAGCAGGAAGTGGTTTATTCTGAGGT, the RUNX1 binding intensity came out at 1800.

Take CTTAGCGGAAGAGGCGTGACCCAGGCGTACCGCAGG: the RUNX1 binding intensity turned out to be 870.

Turning to CCTGCTGCTTCCGCCCGGAGTTGTTGTGGGCTCCAG, the RUNX1 binding intensity was 1870.

On to GGCAACCGGCCCCGGAAGTTGCGGCAGGTGCGTCCA, for which the RUNX1 binding intensity amounted to 1640.

For ATGTCTTCCTGTACAGGAACTGGGTCCCAGCCGCAG, the RUNX1 binding intensity turned out to be 1510.

On to CTGGTAGAAAAGGAAGCAGGTTGTGGTGAGCATTTA, for which the RUNX1 binding intensity was 932.

Turning to GTGGATTTCACATCCTGTCCTAGCGGTATGTTTGTC, the RUNX1 binding intensity was determined as 1750.

Regarding GTTCCTAGGCAGGCAGGATGTGGCTATAAGCTACAT, the RUNX1 binding intensity came out at 1150.

Take ACCTGAGCAGGAAGTAGCTGAGGTCGCGGTGCAGCA: the RUNX1 binding intensity came to 1080.

With AGGCAAACTACAGGAAGATCCTGCCCGCAACTTGGT, the RUNX1 binding intensity is 931.

TACTACTTACCAGCAGGATGTGGTCCCTGCCCACTG: the RUNX1 binding intensity is 1250.

As for AGGTACCAGGCCCGGAAACCACGGAAAGGGGAACTT, the RUNX1 binding intensity is 1100.

On to AGGCTGTGGCGGAAGTGGTCGCGTTACCGCTTGTTT, for which the RUNX1 binding intensity was 3760.

As to TTCTTCCGGCAACTGCTGCTGAGGCTGCGGTGGCGG, the RUNX1 binding intensity turned out to be 2050.

On to GCGCGGCCAGAGAAAGGATGTGGTATAGCAGAAAGT, for which the RUNX1 binding intensity amounted to 1040.

For CCCTCTCTTCTTCCTCCCCCACCACAAAAGTCACAG, the RUNX1 binding intensity was 2280.

As for GTCTGCTTAAAAACAGGAAACCACATATCTCCACCC, the RUNX1 binding intensity was 1990.

Take TCGCCCGCCGCTTCCTGTCGCGGCGCCGCAGAGGCC: the RUNX1 binding intensity was determined as 3000.

Turning to ACTTCACTTCCCAACCTCCCCTGTGGTTAGGTGTGG, the RUNX1 binding intensity came to 1220.

Turning to TTCAGTCCTGGTTTCCTGTGGTTCTAGGATCTTTAT, the RUNX1 binding intensity worked out at 1440.

Consider GAGCACAGGAAAAGCTGGTGCCAACCACAAGTGCTT, for which the RUNX1 binding intensity came to 971.

For CCCACTGATAAGACAGGATGTGGTAAAGAAGCCAGC, the RUNX1 binding intensity was 6790.

On to ATACAGACACAGGAAGTTGTGGGGAGTGCAAAAGCC, for which the RUNX1 binding intensity was found to be 1530.

For the sequence AGGCTCATTTCCTGTTTTCATGTGGTTTAGAGAAAA, the RUNX1 binding intensity came out at 3930.

Consider AACCTCCGACTTCCGGCCGCGCAGCGGTGGGCTGAG, for which the RUNX1 binding intensity stood at 1970.

Turning to CTGTGCGAGGCAGGATGTGGTCTCCCGCCACCAGGG, the RUNX1 binding intensity was determined as 3160.

For GGCTTCCGCCTGCCGAGCGGCCCCGGACCGCAGGCC, the RUNX1 binding intensity is 1980.

As to GTGGGGGTGACAGGATGCGGGTAGAGGGCTCAGCCA, the RUNX1 binding intensity stood at 1460.

In the case of GGATGACATCCGGCACCAACTTAACCACTAATCTCA, the RUNX1 binding intensity was found to be 2410.

Turning to GGACCGGAAGTTAAGGCGTTCGCGGCGTGTGGTAAG, the RUNX1 binding intensity stood at 1560.

Consider TGTGGAGACAGGAAGCACTAACCTCAAACCTCTTTC, for which the RUNX1 binding intensity is 1770.

On to TGGCGCTTCCTGTCGCTACCGCTGCGGCCCAGGGCC, for which the RUNX1 binding intensity is 1860.

For TATGGGGCCGGAAGCCATTCACCACAAACACTGTGT, the RUNX1 binding intensity came out at 3610.

In the case of AACAAACAGTAGGCAGGAAGTGGTTAAACCGAAAGG, the RUNX1 binding intensity came out at 3590.

Regarding ACTGAAAACAGCACAGGATGTGGTCTGCCAGGTGCC, the RUNX1 binding intensity worked out at 1440.

Take AGAAGCTTCTACAGGAAACCACTAATGGAGACAGAG: the RUNX1 binding intensity was 958.

As to GGCTTTCCGTTCAAGGATCTTTTTGCGGTCTTTGTC, the RUNX1 binding intensity came out at 3270.

For the sequence GTACGACAGCGGGTTCCGGTGACCACGAAGGCGGCA, the RUNX1 binding intensity was 1180.

For the origin of these results see the supplement of paper PMC10681739.
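Note: Full-length recombinant human ETS1 or RUNX1 bound to double-stranded 36-bp genomic probes on microarrays, detected by protein-specific primary antibody and Alexa488 secondary, spot fluorescence as median of four replicate spots.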
